# A selection: hits, their analogues and other compounds. The true share with any hit is near 2.8%.
# Shn3 3UTR inh: reduction of Shn3 3'UTR firefly luciferase signal, primary screen, Schnurri-3 inhibitor project, cell-based, Clone20 osteoblasts, set 2; Clone20 osteoblast Shn3 3'UTR firefly luciferase, 24 h; inhibition, % at 12.5 µM; 0.52% of 360,000 active;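 active = mean inhibition of at least 75% with every replicate also reaching 75%; inconclusive = mean inhibition at least 75% but some replicate below; inactive = mean inhibition below 75%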;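 also: 0% = median of neutral control wells and 100% = pilot-screen positive control compound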
# Peg3 prom inh: Peg3 promoter-driven luciferase inhibitors, primary screen, cell-based, HeLa, luciferase luminescence. inhibition, % at 20 µM. AID 588405, 2011. HeLa PEG-Prom luciferase reporter, overnight. 1.7% of 360,000 active;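 active = inhibition of at least 50% at 20 µM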
# HIF-2a inh: HIF-2a reporter inhibitors, primary screen, luminescence, 786-0 RCC cells | 0.72% of 360,000 active | 786-0 RCC cells HIF-2a reporter, luciferase luminescence, overnight | inhibition, % at 18.8 µM;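 active = inhibition of the luminescence signal of 40% or more relative to plate controls, in a single-dose primary screen at 18.75 µM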
# EBV LMP1 NFkB: EBV LMP1-driven NF-kappaB luciferase reporter inhibitors, primary screen, cell-based, luminescence, single point | LMP1-induced NF-kappaB luciferase reporter cells | inhibition, % at 12.5 µM | 0.69% of 350,000 active; in the data active = inhibition above about 41%; inconclusive = no clear call, values can overlap the other calls;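 also: 0% = neutral control wells and 100% = reference inhibitor control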
# MITF TRPM1 inh: inhibitors of MITF-dependent TRPM1 promoter reporter, primary screen, cell-based, SK-MEL-5, single point, luciferase; inhibition, % at 12.5 µM; 0.83% of 330,000 active; SK-MEL-5 TRPM1 promoter luciferase, 24 h;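 active = mean inhibition across replicates of 60% or more, whatever share of single replicates reaches that level; inconclusive = some that reach 60%, reason not given; inactive = mean inhibition across replicates below 60%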
# PAX8 reporter: inhibitors of PAX8-driven TPO luciferase reporter, primary screen, RMG-I cells, single concentration. 1.2% of 360,000 active. SteadyGlo, 24 h. inhibition, % at 12.6 µM;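 active = mean replicate inhibition at least 60% with every replicate also reaching 60%; inconclusive = only one of the two criteria is met; inactive = mean below 60% and not all replicates reaching 60%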;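 also: luciferase light reporting Pax8 driven TPO promoter activity; plate controls were median of neutral control wells for no effect and mitoxantrone controls for full effect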
# An asterisk follows results filed as active; ? = inconclusive; . = no result given.
SMILES,Shn3 3UTR inh,Peg3 prom inh,HIF-2a inh,EBV LMP1 NFkB,MITF TRPM1 inh,PAX8 reporter
O=C(Nc1ccccc1N1CCOCC1)c1ccc([N+](=O)[O-])s1,12.3,20.8,4.7,-1.7,80.9*,33.4
O=C(CCl)c1ccc(Cc2ncc(C(F)(F)F)cc2Cl)s1,24.5,60.9*,12.1,5.6,22.2,.
Cc1ccc(S(=O)(=O)N(C)C[C@@H]2Oc3cc(C#Cc4ccncc4)ccc3S(=O)(=O)N([C@@H](C)CO)C[C@H]2C)cc1,.,.,.,.,.,82.6*
Oc1c(CN2CCN(c3ccccc3)CC2)cc(Br)c2cccnc12,91.6*,37.8,16.9,59.1*,87.5*,84.6*
NC(=O)NCC#Cc1ccc2c(c1)[C@]1(C(=O)N2)[C@H](c2ccccc2OCCO)N2[C@H](c3ccccc3)[C@H](c3ccccc3)OC(=O)[C@H]2[C@@H]1C(=O)N1CCCCCCC1,.,.,.,.,.,22.7
COc1cccc(/C=N/Nc2ccc([N+](=O)[O-])cn2)c1O,79.3,59.4*,77.5*,51.8*,11.6,90.8*
CCn1c2ccccc2c2cc(/C=N/NC(=O)c3cc(O)cc(O)c3)ccc21,-5.2,3.5,14.2,66.4*,1.0,-2.5
CN(C)C(=O)C#Cc1ccccc1,3.4,6.9,3.4,-9.5,-3.3,-6.2
Cc1ccc(S(=O)(=O)N2C[C@@H](O)COC[C@H]3O[C@H](CC(=O)NCCN4CCCCC4)CC[C@@H]32)cc1,.,.,.,.,.,3.0
CC(C)CCNC(=S)Nc1ccc2nc3n(c(=O)c2c1)CCCCC3,-12.4,-26.4,6.7,62.7*,-16.2,-21.5
Cc1ccc(C(=O)OCC(=O)N2CCOCC2)cc1,-49.9,-120.0,-108.9,-3.6,-47.3,-85.5
C[C@@H]1CCCCO[C@H](CN(C)C(=O)CCCN(C)C)[C@@H](C)CN([C@H](C)CO)C(=O)c2cc(NS(=O)(=O)c3cccs3)ccc2O1,.,.,.,.,.,-6.7
O=C(CC1C[C@H](C(=O)N2CCCCC2)[C@@]2(CCc3ccccc3)c3[nH]c4ccccc4c3CCN2C1=O)NCCc1ccccn1 (some centres undefined),10.1,7.6,-0.1,68.6*,19.2,35.0
Cc1cc(NCCCn2ccnc2)n2nc(C)c(-c3ccccc3)c2n1,-49.1,-132.7,-203.0,-36.4,-64.2,.
O=C(C[C@@H]1C=C[C@@H](NC(=O)C2CCC2)[C@H](CO)O1)NCc1ccccc1Cl,.,.,.,.,.,9.7
Cc1[nH]c2c(C)cccc2c1CCNC(=O)c1ccc2c(c1[N+](=O)[O-])C(=O)c1ccccc1C2=O,-1.9,102.5*,-10.1,15.9,9.9,.
CCC(=O)Oc1ccc2c(C)cc(=O)oc2c1C(=O)c1ccccc1,4.7,7.8,25.3,4.2,5.6,88.2*
O=c1[nH]cnc2ncc(-c3ccc(O)cc3)nc12,-7.0,0.1,19.7,-4.1,8.1,68.9*
C[C@@H]1CCCCO[C@@H](CN(C)CC2CCCCC2)[C@@H](C)CN([C@H](C)CO)C(=O)c2cc(NS(=O)(=O)c3ccc(F)cc3)ccc2O1,.,.,.,.,.,19.5
CO[C@@H]1CC[C@H]2CCOc3ccc(C#N)cc3C(=O)N(C)C[C@@H](C)C(=O)N(C)C[C@H]1O2,.,.,.,.,.,-1.6
C[C@H](CO)N1C[C@H](C)[C@@H](CN(C)Cc2ccccc2)OCCCC[C@H](C)Oc2ccc(NS(=O)(=O)c3ccc(F)cc3)cc2C1=O,.,.,.,.,.,-18.4
O=C1c2ccccc2C(=O)c2c1cccc2N(CCO)CCO,-0.1,-14.3,-49.3,3.7,5.4,-8.3
Oc1ccc2ccccc2c1C=NNc1ccccn1,71.9,-79.4,-160.4,57.6*,-8.2,11.8
CCOC(=O)N1CCC(NC(=O)C2CCCN(Cc3nc(-c4cccc(C)c4)oc3C)C2)CC1 (centres undefined),86.0*,21.9,21.3,19.1,72.3*,34.8
Cc1noc(C)c1S(=O)(=O)Nc1ccc2c(c1)C(=O)N([C@@H](C)CO)C[C@H](C)[C@@H](CN(C)C(=O)Nc1ccc(C(F)(F)F)cc1)OCCCC[C@H](C)O2,.,.,.,.,.,107.2*
COc1cc(N(C)C)c([N+](=O)[O-])cc1C(=O)N1CCN(Cc2ccccc2)CC1,22.6,13.2,2.7,50.7*,3.8,0.7
